The entries come from a sample that favours hits as a whole.
PI5P4K alpha inh: PI5P4K alpha (human) kinase inhibition; P48426; PI5P4Kalpha enzyme, ADP-Glo luminescence, 60 min; stronger effect = lower value; max response, %; actives 1.2% (n = 330,000); AID 652105; active = max response of -50% or lower; inconclusive = between -30% and -50%; inactive = -30% or higher; also: value at the top dose of about 77 µM; % is scaled to controls: 0 for no effect and ±100 for the full control effect
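Human PI5P4Kalpha with substrate in 0.038 M HEPES pH 7.4, 0.28 mM EGTA, 0.1% CHAPS, 5% DMSO; reaction started with 5 microM ATP (final), 60 min at room temperature. ADP formed read by ADP-Glo luminescence.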
Tb PGK inh: blocks T. brucei phosphoglycerate kinase; Potency, µM (series often up to 57.5 µM), for inactives: at the top dose activity change, negative = inhibition, most hits filed as inhibitors; PGK/GAPDH coupled, Kinase-Glo luminescence, 60 min; P07378; AID 602233; actives 0.043% (n = 380,000); also: potency is read from the fitted curve at half-maximal effect; % is scaled to controls: 0 for no effect and ±100 for the full control effect; nearly all actives have a fitted effect of over 60% in size
Target sequence (P07378 whole entry, looked up): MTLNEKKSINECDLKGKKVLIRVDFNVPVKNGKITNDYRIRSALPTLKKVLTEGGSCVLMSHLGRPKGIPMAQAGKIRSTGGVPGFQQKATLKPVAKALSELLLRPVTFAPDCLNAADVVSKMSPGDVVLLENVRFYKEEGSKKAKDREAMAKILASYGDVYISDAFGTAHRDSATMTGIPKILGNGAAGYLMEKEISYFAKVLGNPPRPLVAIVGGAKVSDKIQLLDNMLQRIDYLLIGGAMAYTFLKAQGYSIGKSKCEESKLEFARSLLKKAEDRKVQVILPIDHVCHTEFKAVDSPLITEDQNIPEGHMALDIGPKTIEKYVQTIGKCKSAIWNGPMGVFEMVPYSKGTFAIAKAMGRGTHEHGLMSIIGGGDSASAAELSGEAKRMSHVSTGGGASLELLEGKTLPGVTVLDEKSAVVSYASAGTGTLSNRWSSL
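Recombinant glycosomal PGK reaction used 1,3-bisphosphoglycerate generated in-well by GAPDH (100nM final) in 100mM TEA pH 7.6, 5mM MgCl2, 0.01% Tween-20. After 60 minutes at room temperature, ATP was read by Kinase-Glo Plus luminescence end-point.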
Pin1 inhibitor: blocks the human prolyl isomerase Pin1; Pin1 FP peptide displacement, HiFluor488, 10 min; AID 504891; Potency, µM (highest dose often 115 µM), inactives show at the highest dose activity, negative = inhibition, usual class: inhibitors; Q13526; actives 0.009% (n = 390,000); active = well fitted inhibition curve with a large enough effect in the polarisation, with a control signal flat, not every such curve was filed as active; inconclusive = small, poorly fitted or top-dose-only effect, or effect the other way, or a change in a side signal; inactive = no such curve, though single readings can be large or run the other way; the % refers to the polarisation; also: potency is read from the fitted curve at half-maximal effect; % is scaled to controls: 0 for no effect and ±100 for the full control effect
Target sequence (Q13526 whole entry, looked up): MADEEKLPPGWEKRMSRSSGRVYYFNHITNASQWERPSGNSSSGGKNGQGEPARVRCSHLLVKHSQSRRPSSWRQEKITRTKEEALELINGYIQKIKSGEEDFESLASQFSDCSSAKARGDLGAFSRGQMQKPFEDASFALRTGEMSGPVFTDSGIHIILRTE
PI4K2A inh: PI4K2A (human) kinase inhibition | Q9BTU6 | purified PI4K2A, ADP-Glo luminescence, 1 h; stronger effect = lower value | activity change, negative = inhibition, % at 76.9 µM | actives 0.13% (n = 420,000); in the data active = activity change below about -50%; inconclusive = mostly about -30% to -49%;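 also: -100% = wells without enzyme as full effect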
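ADP-Glo luminescence measured ADP generated by PI4K2A enzyme (4 ug/mL before mixing) with 1.2 mM PI substrate (pre-mix) and 300 microM ATP (pre-mix). Tris pH7.5 buffer with MgCl2, Triton X-100; 1 h reaction at ambient temperature.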
Tb PFK inh-1: T. brucei PFK enzyme inhibition. O15648. T. brucei PFK, ADP-Glo luminescence. Potency, µM (top dose mostly 57.5 µM), inactives show at the highest dose activity, negative = inhibition, hits mostly inhibitors. actives 0.17% (n = 330,000). AID 485367;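 also: potency is read from the fitted curve at half-maximal effect; 0% = uninhibited 1x PFK enzyme wells and -100% = no-enzyme wells; nearly all actives have a fitted effect of over 60% in size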
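Compounds were pin-transferred as a titration series up to 57 uM into substrate buffer (0.5 mM F6P, 0.1 mM ATP, pH 8.0), then 1.25 nM PFK was added and reactions ran 45 min before ADP-Glo detection.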
TbPFK ATP: Tb phosphofructokinase inhibition, orthogonal luminescence | Potency, µM (doses to about 57.5 µM), inactives show at the highest dose inhibition | shares compounds with Tb PFK inh-1 | Tb PFK enzyme, ATP depletion, Kinase-Glo Plus luminescence | actives 47% (n = 1,100) | AID 504636; calls by dose curve; also: potency is read from the fitted curve at half-maximal effect; nearly all actives have a fitted effect of over 60% in size
Tb PFK inh-2: validation of T. brucei phosphofructokinase inhibitors; shares compounds with Tb PFK inh-1; purified T. brucei PFK, ADP-Glo luminescence, 45 min; Potency, µM (titrated, usually from 57.5 µM), for inactives: at the highest dose activity change, negative = inhibition, actives largely listed as inhibitors; actives 41% (n = 1,100);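 also: potency is read from the fitted curve at half-maximal effect; plate controls were full PFK enzyme control for no effect and no enzyme control for full effect; nearly all actives have a fitted effect of over 60% in size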
* marks the source's active call; other numbers are inactive results; i = inactive; ? = inconclusive; · = no result given. Unless noted, calls follow the shape of the dose curve; as a rule, active = well fitted curve in the direction sought with a large enough effect; inconclusive = small, poorly fitted or top-dose-only effect, or another doubt; inactive = no such curve, though single readings can be large; an effect the other way counts as inactive or inconclusive.

SMILES	PI5P4K alpha inh	Tb PGK inh	Pin1 inhibitor	PI4K2A inh	Tb PFK inh-1	TbPFK ATP	Tb PFK inh-2
N#Cc1cc2c(nc1SCC(=O)Nc1cccc(F)c1)C1CCN2CC1	·	2.4%	-0.1%	0.4	·	·	·
Clc1ccc(CNCCCSc2ncccn2)cc1Cl	-2.7	7.9%	4.0%	3.4	15.1µM*	19µM*	19µM*
COC[C@@H](NC(C)=O)C(=O)NCc1ccccc1	·	·	·	2.2	·	·	·
COc1ccc(N2C(=O)/C(=C/c3ccc(C)o3)C(=O)NC2=S)cc1	?	-15.3%	4.1%	-6.4	-9.7%	·	·
COc1cc(CC#N)cc(OC)c1OC	·	·	·	-0.3	·	·	·
O=C(O)CCNC(=O)c1ccc(NC(=O)Cc2ccc(Cl)cc2)cc1	-6.4	-7.7%	-5.2%	-2.6	?	?	?
O=C1C=C(NCc2ccc(Cl)c(Cl)c2)C2(CCCCC2)O1	6.5	-4.9%	-2.9%	0.0	16.9µM*	6.01µM*	23.9µM*
CN(C(=O)CSc1nc2ccc(NC(=O)COc3ccc(Cl)cc3)cc2s1)c1ccccc1	·	3.2%	21.5%	-0.3	·	·	·
Cc1ccc(N2C(=O)NC(=O)/C(=C\c3ccoc3)C2=O)cc1	?	-14.6%	?	-7.3	1.4%	·	·
O=C(COC(=O)CCOc1ccccc1)NCc1ccco1	?	-12.3%	?	-15.7	?	?	?
CCNc1cc(N2CCN(C)CC2)ccc1[N+](=O)[O-]	-6.0	i	-4.8%	27.5	-1.7%	·	·
CS(=N)(=O)CC[C@H](N)C(=O)O (stereo partly specified)	·	·	·	0.0	·	·	·
COc1ccc(OC)c(CN2CCC(CNC(=O)Nc3cccc(Cl)c3)CC2)c1	2.3	-7.2%	-5.6%	0.8	?	?	?
COc1cc(C=C2C(=O)NC(=O)NC2=O)cc(OC)c1OC	?	1.2%	-0.6%	-9.7	0.3%	·	·
CCOC(=O)C(O)(c1ccc(NC(=O)c2ccc(Cl)c(Cl)c2)cc1)C(F)(F)F (stereo unspecified)	4.3	1.3%	?	-0.8	-7.2%	·	·
NC(=O)c1c(NC(=O)c2ccc(S(=O)(=O)N(CCCl)CCCl)cc2)sc2c1CCCCC2	3.6	-9.6%	5.2%	-2.6	-4.1%	·	·
C=Cc1ccc(Cn2c(C)c(CNCCc3cc(OC)ccc3OC)c(C(=O)O)c2C)cc1	·	19.7%	-11.3%	-2.5	·	·	·
COc1ccc([C@H]2CC(=O)C=C(c3ccc4c5c(cccc35)CC4)C2)cc1	11.6	-0.9%	36.2%	-2.2	0.1%	·	·
Nc1c(/C=C2/C=CC(=O)C(O)=C2)c(=O)nc2sc(CC(=O)N3CCCCC3)nn12	-11.2	?	-1.8%	-6.1	19µM*	2.69µM*	3.79µM*
O=[N+]([O-])c1ccc(Cc2ccccn2)cc1	0.3	0.3%	-3.5%	0.4	?	?	?
O=C(CCS(=O)(=O)c1ccc(Br)cc1)Nc1ccc(Br)cc1F	7.9	-11.7%	-3.2%	0.1	?	?	?
COc1ccc(OC)c(CC(=O)O)c1	·	-7.3%	0.4%	6.3	-1.4%	·	·
CCCCC(=O)N/N=C/c1c(O)n(CCc2ccc(OC)c(OC)c2)c(=O)[nH]c1=O	-4.5	-1.0%	-13.1%	-4.7	-4.4%	·	·
CC(=O)Nc1ccc(NC(=O)Cn2nc([N+](=O)[O-])c(Br)c2C)cc1	-4.7	-4.0%	-2.7%	1.7	12µM*	19µM*	30.1µM*
Cc1c(C(=O)Nc2nc(-c3ccccn3)cs2)oc2ccccc12	-59.0*	-0.4%	-1.8%	-10.1	?	19µM*	30.1µM*
SMILES	PI5P4K alpha inh	Tb PGK inh	Pin1 inhibitor	PI4K2A inh	Tb PFK inh-1	TbPFK ATP	Tb PFK inh-2
COc1ccc(C(=O)CSC#N)cc1OC	3.5	-2.5%	-5.1%	-8.5	?	4.78µM*	12µM*
CN(N=O)c1cc(O)ccc1O	·	·	?	-25.8	·	·	·
Cc1ccc(NS(=O)(=O)c2cc(NC(=O)c3ccc4c(c3)NC(=O)CS4)ccc2C)c(C)c1	-18.4	i	11.5%	-2.9	21.3µM*	15.1µM*	23.9µM*
O=C(Cn1sc2ccccc2c1=O)NC12CC3CC(CC(C3)C1)C2	-90.5*	-2.3%	-2.6%	-2.0	4.26µM*	?	9.53µM*
Cc1ccc(Cn2cccc(C(=O)Nc3cc(C)on3)c2=O)cc1	·	-1.9%	-1.5%	5.0	·	·	·
Cc1nnc(Sc2cc(NCCCO)c([N+](=O)[O-])c3nonc23)s1	-78.1*	-5.4%	?	?	6.01µM*	1.9µM*	3.38µM*
O=[N+]([O-])/C=C/c1ccc2c(c1)OCO2	·	·	·	-1.6	·	·	·
Oc1ccc(O)c(Cc2nc3ccccc3s2)c1	5.4	5.1%	-10.2%	-0.9	30.1µM*	23.9µM*	?
CC[C@]1(O)CC[C@H]2[C@@H]3CCC4=CCCC[C@@H]4[C@H]3CC[C@@]21C	·	·	·	1.5	·	·	·
CC(O)CN1CCN(CC(=O)[O-])CCN(CC(=O)[O-])CCN(CC(=O)[O-])CC1.[Gd+3] (stereo unspecified)	·	·	·	3.3	·	·	·
Cc1cc(C)c2c(=O)n(CC(=O)Nc3ccc(Br)c(C)c3)sc2n1	-61.7*	-8.3%	1.9%	-2.6	13.5µM*	2.69µM*	3.01µM*
COc1ccc(NC2=NC(C)(C)CS2)cc1	-1.5	0.2%	-1.3%	11.3	-14.5%	·	·
Cc1ccc(NC(=O)c2ccc(Cl)c(N3C(=O)C=CC3=O)c2)cc1	-68.0*	-3.7%	27.4%	2.2	?	12µM*	?
NC(=O)c1cc(S(=O)(=O)N2CCN(c3ccc([N+](=O)[O-])cc3)CC2)cs1	-0.5	-9.6%	-2.7%	-3.1	21.3µM*	12µM*	26.9µM*
Cc1nnc(Sc2cc(NCCO)c([N+](=O)[O-])c3nonc23)s1	-17.9	2.1%	?	-19.4	5.36µM*	1.35µM*	1.51µM*
CC(=O)NC(C)c1ccc(Cl)c(Cl)c1 (stereo unspecified)	·	-3.7%	-5.3%	-4.7	?	21.3µM*	30.1µM*
Cc1onc(-c2ccccc2Cl)c1C(=O)NCc1ccc2c(c1)cc(C)n2C	-24.3	-1.5%	?	2.8	1.8%	·	·
O=C(O)[C@@H]1CCN1	·	·	·	3.3	·	·	·
CCOc1ccc(C(=O)Nc2ccc3nc(SCCOc4ccccc4)sc3c2)cc1	·	-7.2%	?	0.0	·	·	·
CC(C)n1c(/C=C/[C@H](O)C[C@H](O)CC(=O)O)c(-c2ccc(F)cc2)c2ccccc21	5.9	-4.0%	0.0%	0.9	?	·	·
C[C@@H]1O[C@H](C[N+](C)(C)C)CS1	·	·	·	0.3	·	·	·
CCCC(=O)N1c2ccc(Cl)cc2C(c2ccccc2)=NCC1C(=O)NC(C)(C)C (stereo unspecified)	·	·	·	0.6	·	·	·
CCC(=O)O[C@@H]1C=C2CCC3C(CCC4(C)C3CC[C@@H]4OC(=O)CC)C2CC1 (stereo partly specified)	·	·	·	3.4	·	·	·

Source: PubChem BioAssay (National Center for Advancing Translational Sciences (NCATS))
